Experimental data reported in the supplement of paper PMC13380429.

Assays:
[1] = tested on: Vero E6 infected with SARS-CoV-2; assay: morphology score (similarity to uninfected cells); higher = more like uninfected cells; conditions: 24 h
[2] = tested on: Vero E6 infected with SARS-CoV-2; assay: SARS-CoV-2 infection rate relative to infected DMSO; higher = more infection, active = 60 or less; conditions: 24 h

SMILES | morphology score [1] | SARS-CoV-2 infection rate [2]
N#CC(c1ccc(Cl)cc1)c1c(Cl)cc(-n2ncc(=O)[nH]c2=O)cc1Cl (stereo not given) [diclazuril] (10 µM) | 0.16 | 93% (inactive)
Oc1cc(O)cc(/C=C/c2ccc(O)c(O)c2)c1 [piceatannol] (10 µM) | -0.206 | 112% (inactive)
N#Cc1ccc(N2CCN(C(=O)COc3ccc4[nH]cc(CCN)c4c3)CC2)cc1 [donitriptan] (10 µM) | -0.0047 | 100% (inactive)
CN(C)CCc1c[nH]c2ccc(Cn3cncn3)cc12 [rizatriptan] (10 µM) | -0.00598 | 114% (inactive)
CCCC(=O)O[C@]1(C(=O)CO)CC[C@H]2[C@@H]3CCC4=CC(=O)CC[C@]4(C)[C@H]3[C@@H](O)C[C@@]21C [hydrocortisone-butyrate] (10 µM) | -0.0651 | 102% (inactive)
CCCCC(CC)CCC(CC(C)C)OS(=O)(=O)O (stereo not given) [sodium-tetradecyl-sulfate] (10 µM) | 0.0389 | 102% (inactive)
CCOc1cc(OCC)c(C(=O)CCC(=O)O)cc1OCC [trepibutone] (10 µM) | -0.0558 | 106% (inactive)
CN(C)C(=O)Oc1cc(OC(=O)N(C)C)cc(C(O)CNC(C)(C)C)c1 (stereo not given) [bambuterol] (10 µM) | -0.145 | 114% (inactive)
CC1(C)S[C@@H]2[C@H](NC(=O)[C@H](NC(=O)N3CCNC3=O)c3ccccc3)C(=O)N2[C@H]1C(=O)O [azlocillin] (10 µM) | -0.0252 | 104% (inactive)
COc1ccc(C2CNC(=O)C2)cc1OC1CCCC1 (stereo not given) [rolipram] (10 µM) | 0.39 | 100% (inactive)
CCCCCCCCCCCCCC[C@@H](O)[C@@H](O)[C@@H](N)CO [phytosphingosine] (10 µM) | -0.0786 | 108% (inactive)
c1ccc2c(-c3cnn4cc(-c5ccc(N6CCNCC6)cc5)cnc34)ccnc2c1 (10 µM) | -0.0877 | 108% (inactive)
COc1cc(CCc2cc(NC(=O)c3ccc(N4CC(C)NC(C)C4)cc3)n[nH]2)cc(OC)c1 (stereo not given) (10 µM) | 0.373 | 79.5% (inactive)
Cn1c(=O)c2c(ncn2CC2OCCO2)n(C)c1=O [doxofylline] (10 µM) | -0.118 | 106% (inactive)
CC1=NN=C(c2ccc(N)cc2)c2cc3c(cc2C1)OCO3 (10 µM) | -0.0987 | 112% (inactive)
O=C1Nc2ccccc2/C1=C1/Nc2ccccc2C1=O [indirubin] (10 µM) | 0.173 | 99% (inactive)
CC[C@H](C)n1cc(C)c2c(C(=O)NCc3c(C)cc(C)[nH]c3=O)cc(-c3ccc(N4CCNCC4)nc3)cc21 (10 µM) | -0.212 | 109% (inactive)
O=C(O)c1cc(C(=O)O)c(C(=O)N(Cc2cccc(Oc3ccccc3)c2)[C@H]2CCCc3ccccc32)cc1C(=O)O (10 µM) | 0.189 | 95.5% (inactive)
CN1C(=O)CC(c2ccccc2)C1=O (stereo not given) [phensuximide] (10 µM) | 0.0814 | 112% (inactive)
O=C(O)Cc1cccc(OCCCN(Cc2cccc(C(F)(F)F)c2Cl)CC(c2ccccc2)c2ccccc2)c1 (10 µM) | 0.267 | 102% (inactive)

SMILES | morphology score [1] | SARS-CoV-2 infection rate [2]
CCN(CC)CCN[C@@H](C(=O)OCCC(C)C)c1ccccc1 [camylofine-chlorhydrate] (10 µM) | 0.18 | 98% (inactive)
COc1ccc(OC)c2c(=S)c3ccccc3[nH]c12 (10 µM) | -0.0609 | 106% (inactive)
COc1ccc(CC2NCCc3c2[nH]c2ccc(C)cc32)c(Cl)c1OC (stereo not given) (0.833333 µM) | -0.0343 | 104% (inactive)
OC(CCN1CCCCC1)(c1ccccc1)c1ccccc1 [pridinol] (10 µM) | 0.0166 | 108% (inactive)
CC(C)(O)C(Cl)(Cl)Cl [chlorobutanol] (10 µM) | 0.123 | 106% (inactive)
CC(C)(C)c1ccc(O)cc1 [4-tert-butylphenol] (10 µM) | 0.0892 | 110% (inactive)
CC(=O)OCC1=C(C(=O)O)N2C(=O)[C@@H](N)[C@H]2SC1 [7-aminocephalosporanic-acid] (10 µM) | -0.0363 | 104% (inactive)
CS(=O)(=O)N1CCN(Cc2cc3nc(-c4cccc5[nH]ncc45)nc(N4CCOCC4)c3s2)CC1 (10 µM) | -0.319 | 89% (inactive)
O=c1c2ccccc2nc2n1CCc1c-2[nH]c2ccccc12 [rutaecarpine] (10 µM) | 0.246 | 105% (inactive)
COc1ccc2c(c1)C(C(=O)N(Cc1ccc(N(C)C)cc1)c1ccc(C(C)C)cc1)CCC2 (stereo not given) (10 µM) | 0.106 | 85.5% (inactive)
CN1CCC[C@@H]1CCO[C@](C)(c1ccccc1)c1ccc(Cl)cc1 [clemastine] (10 µM) | 0.677 | 26.5% (active)
Cc1cc(Oc2ccc3nc(COc4ccc(CC5SC(=O)NC5=O)cc4)n(C)c3c2)cc(C)c1N (stereo not given) [efatutazone] (10 µM) | 0.36 | 93.5% (inactive)
CC(=O)O[C@]1(C(C)=O)CC[C@H]2[C@@H]3C[C@H](C)C4=CC(=O)C=C[C@]4(C)[C@@]3(F)[C@@H](O)C[C@@]21C [fluorometholone-acetate] (10 µM) | 0.0758 | 105% (inactive)
NC(=O)C[C@H](N)C(=O)O [L-asparagine] (10 µM) | 0.14 | 94% (inactive)
O=C(CCCCCN1C(=O)c2cccc3cccc(c23)C1=O)NO [scriptaid] (10 µM) | -0.255 | 120% (inactive)
Nc1ncnc2c1ncn2[C@@H]1O[C@H](COP(=O)(O)OP(=O)(O)OP(=O)(O)OP(=O)(O)OC[C@H]2O[C@@H](n3cnc4c(N)ncnc43)[C@H](O)[C@@H]2O)[C@@H](O)[C@H]1O [diadenosine-tetraphosphate] (10 µM) | 0.0713 | 108% (inactive)
C=CCNc1c(O)cc2c(O)c1C[C@@H](C)C[C@H](OC)[C@H](O)[C@@H](C)/C=C(\C)[C@H](OC(N)=O)[C@@H](OC)/C=C\C=C(/C)C(=O)N2 [retaspimycin] (10 µM) | -0.0349 | 108% (inactive)
O=C(NCCN1CCC2(CC1)C(=O)NCN2c1cccc(F)c1)c1ccc(F)c(F)c1 (10 µM) | 0.259 | 75.5% (inactive)
O=C1NCC2(CCN(CCc3ccccc3)CC2)O1 [fenspiride] (10 µM) | 0.208 | 101% (inactive)
O=C(/C=C/c1ccc(O)c(O)c1)O[C@H](Cc1ccc(O)c(O)c1)C(=O)O [rosmarinic-acid] (10 µM) | 0.152 | 94.5% (inactive)

SMILES | morphology score [1] | SARS-CoV-2 infection rate [2]
Nc1ccc(S(=O)(=O)Nc2ccc(Cl)nn2)cc1 [sulfachlorpyridazine] (10 µM) | 0.104 | 108% (inactive)
O=C1NC(=O)C(c2cnc3ccccn23)=C1c1cn2c3c(cc(F)cc13)CN(C(=O)N1CCCCC1)CC2 (10 µM) | -0.436 | 105% (inactive)
O=C(C[C@H]1CC(c2ccc(F)cc2F)=NO1)N1CCOCC1 (racemic) (10 µM) | 0.00815 | 103% (inactive)
C/C=C/C=C/C(=O)O [sorbic-acid] (10 µM) | -0.0925 | 101% (inactive)
C[C@H]1CC[C@H](n2c3cnccc3c3cnc(Nc4ccc5c(n4)CCN(C(=O)CO)C5)nc32)CC1 (10 µM) | 0.0031 | 110% (inactive)
CCN1CCN(C(=O)N[C@@H](C(=O)N[C@@H]2C(=O)N3[C@@H]2SC(C)(C)[C@@H]3C(=O)O)c2ccccc2)C(=O)C1=O [piperacillin] (10 µM) | 0.11 | 96% (inactive)
CC(=O)NS(=O)(=O)c1ccc(N)cc1 [sulfacetamide] (10 µM) | 0.147 | 100% (inactive)
Nc1c2ccccc2nc2ccccc12 [9-aminoacridine] (0.833333 µM) | 0.102 | 106% (inactive)
CCOC(=O)n1ccn(C)c1=S [carbimazole] (10 µM) | 0.159 | 99% (inactive)
CCN(CC)CC(=O)Nc1c(C)cccc1C [lidocaine] (10 µM) | 0.0603 | 100% (inactive)
CN(C)CC/C=C1/c2ccccc2Sc2ccc(Cl)cc21 [chlorprothixene] (10 µM) | 0.434 | 68.5% (inactive)
O=P(O)(O)CN(CCN(CP(=O)(O)O)CP(=O)(O)O)CP(=O)(O)O (10 µM) | 0.137 | 104% (inactive)
C=C[C@@H]1C[C@]1(NC(=O)[C@@H]1C[C@@H]2CN1C(=O)[C@H](C(C)(C)C)NC(=O)O[C@@H]1C[C@H]1CCCCCc1nc3ccc(OC)cc3nc1O2)C(=O)NS(=O)(=O)C1CC1 [grazoprevir] (10 µM) | 0.0897 | 109% (inactive)
C[C@@H](CN)CC(=O)O [3-methyl-GABA] (10 µM) | 0.0225 | 102% (inactive)
N[C@@H](C(=O)N[C@@H]1C(=O)N2C(C(=O)O)=C(Cl)CS[C@H]12)c1ccccc1 [cefaclor] (10 µM) | 0.0453 | 104% (inactive)
COc1[nH]c2ccc(F)cc2c1C(=O)OCC1CCN(CCNS(C)(=O)=O)CC1 (10 µM) | 0.0361 | 106% (inactive)
Cc1c(Cn2c(C)nc3c(C(=O)O)cc(N4CCOCC4)cc32)cccc1C(F)(F)F (0.833333 µM) | -0.135 | 118% (inactive)
NCCS(=O)(=O)O [taurine] (10 µM) | 0.19 | 94.5% (inactive)
COc1cc2ncnc(Nc3ccc(O)c(Br)c3)c2cc1OC (10 µM) | -0.194 | 103% (inactive)
CC(=O)O[C@]1(C(C)=O)CC[C@H]2[C@@H]3CCC4=CC(=O)CC[C@]4(C)[C@H]3CC[C@@]21C [hydroxyprogesterone-acetate] (10 µM) | 0.0136 | 104% (inactive)
